One sequence from US20060193821, “Aptamers to the human IL-12 cytokine family and their use as autoimmune disease therapeutics” (published 2006) can be followed below.

For this test, the target named is IL-12 (human, p35/p40 heterodimer) (Homo sapiens, UniProt P29459;P29460 SEQ:57-253,SEQ:23-328). Nature of the test: competition; fold specificity for IL-23 over IL-12; 250 nM IL-12, saturation re-analysis of competition data. The note with it: G4; XNA; deoxy A and G, 2'-OMe C and U. The method, then: Several of the minimized constructs from the dRmY Selection 2 were also assayed in a competition format in which cold aptamer was titrated and competed away trace ³²P ATP labeled aptamer In the competition assay, the [IL-23] was held constant, the [trace labeled aptamer] was held constant, and the [unlabeled aptamer] was varied. The KD was calculated by fitting the following equation to the data: Fraction aptamer bound=amplitude*([aptamer]/(KD+[aptamer]))+background binding.
IL-12 (human, p35/p40 heterodimer), sequence (P29459 23-219, chain 1 of 2): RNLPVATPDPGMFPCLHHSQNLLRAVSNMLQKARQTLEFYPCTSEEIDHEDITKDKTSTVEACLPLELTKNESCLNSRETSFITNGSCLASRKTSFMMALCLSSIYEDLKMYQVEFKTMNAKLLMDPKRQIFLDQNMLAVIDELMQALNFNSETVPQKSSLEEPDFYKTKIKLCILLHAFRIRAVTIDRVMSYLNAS
IL-12 (human, p35/p40 heterodimer), sequence (P29460 23-328, chain 2 of 2): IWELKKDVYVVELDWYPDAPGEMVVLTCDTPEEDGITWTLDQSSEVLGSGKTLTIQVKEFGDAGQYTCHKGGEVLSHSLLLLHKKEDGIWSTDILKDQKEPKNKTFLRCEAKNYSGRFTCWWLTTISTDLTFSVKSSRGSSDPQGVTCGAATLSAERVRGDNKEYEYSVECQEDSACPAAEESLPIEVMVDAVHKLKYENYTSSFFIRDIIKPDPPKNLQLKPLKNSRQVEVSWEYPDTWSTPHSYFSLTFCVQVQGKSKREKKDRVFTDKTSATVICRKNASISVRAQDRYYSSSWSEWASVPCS
The competitive binding data was re-analyzed in a saturation binding experiment where the concentration of ligand (aptamer) was varied and the concentration of receptor ([…]) was held constant and the [bound aptamer] was plotted versus the [total input aptamer].
In turn, ACAGGCAAGUAAUUGGGGAGUGCGGGCGGGGUGU had a binding signal of 33 fold.
